# Assay results reported in PubChem BioAssay.
# Activity calls are given as the source filed them.
# Tests used:
# Albumin (Bos taurus) = Albumin (Bos taurus) (UniProt P02769); experiment: bovine serum albumin binders on microarray, profiling panel, artefact control for SMM control protein annotation, biochemical, small-molecule microarray, Alexa647 label, 635/667 nm fluorescence (AID 1118); conditions: BSA-A647 binding, fluorescence 635 nm, higher = more signal;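 note: score merges 667 nm emission intensity and signal-to-noise per printed compound spot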
# Albumin (Bos taurus), sequence (P02769 whole entry, looked up): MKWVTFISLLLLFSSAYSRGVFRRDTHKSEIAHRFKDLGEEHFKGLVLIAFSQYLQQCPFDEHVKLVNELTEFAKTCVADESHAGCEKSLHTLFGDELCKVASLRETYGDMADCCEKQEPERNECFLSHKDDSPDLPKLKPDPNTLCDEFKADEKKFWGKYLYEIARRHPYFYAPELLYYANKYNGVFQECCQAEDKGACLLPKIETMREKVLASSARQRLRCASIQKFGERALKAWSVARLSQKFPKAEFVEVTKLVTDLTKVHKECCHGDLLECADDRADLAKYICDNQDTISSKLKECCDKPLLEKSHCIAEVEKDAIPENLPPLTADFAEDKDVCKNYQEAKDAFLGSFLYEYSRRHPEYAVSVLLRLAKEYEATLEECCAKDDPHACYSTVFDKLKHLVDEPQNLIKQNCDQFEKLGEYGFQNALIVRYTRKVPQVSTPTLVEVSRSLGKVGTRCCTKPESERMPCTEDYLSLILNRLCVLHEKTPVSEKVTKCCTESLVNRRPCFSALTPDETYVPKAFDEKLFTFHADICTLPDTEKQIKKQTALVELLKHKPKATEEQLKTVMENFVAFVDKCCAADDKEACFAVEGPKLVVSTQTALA
# [1] = small-molecule microarray binders of probe aXIP, primary screen, biochemical, NeuroSMM set, 635/667 nm fluorescence (AID 1119); conditions: higher = more signal, called active from +8 up or from −8 down;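 note: probe is the protein aXip251-270 applied at 1 µg/mL to compound-printed slides; binding of probe to printed compounds measured as 667 nm fluorescence plus signal to noise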
# [2] = small-molecule binders of probe aNOTCH3, primary screen, biochemical, small-molecule microarray, 635/667 nm fluorescence (AID 1120); conditions: higher = more signal;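 note: probe is a biotin-tagged antibody raised against NOTCH3 rather than NOTCH3 protein; score merges spot fluorescence near 667 nm with spot signal to noise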
# [3] = small-molecule binders of probe aNOTCH2, primary screen, biochemical, small-molecule microarray, 635/667 nm fluorescence (AID 1121); conditions: higher = more signal;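 note: score merges feature fluorescence read at 667 nm with its signal to noise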
# [4] = biological target: Carbonic anhydrase 2 (Homo sapiens) (UniProt P00918); experiment: CAII small-molecule binders, profiling panel, biochemical, small-molecule microarray, Alexa647-labelled CAII (AID 1122); conditions: CAII-A647 binding fluorescence, higher = more signal
# [5] = COS7 lysate on small-molecule microarray, probe aHis, 635 nm (AID 1123); conditions: COS7 cell lysate, fluorescence, higher = more signal;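 note: z-score combines 667nm fluorescence intensity with signal-to-noise per printed compound spot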
# [6] = compound binding in COS7 lysate, probe aLAP1, primary screen, cell lysate, small-molecule microarray (AID 1124); conditions: probe aLAP1, fluorescence, higher = more signal;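 note: lysate comes from COS7 cells expressing LAP1 and is applied at 0.3 µg/mL; score merges spot fluorescence near 667 nm with signal-to-noise over triplicate slides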
# Sam68 (KHDRBS1) = experiment: Sam68 small-molecule binders, primary screen, biochemical, small-molecule microarray, 635 nm fluorescence (AID 1125); conditions: small-molecule microarray binding, higher = more signal;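 note: score merges 667 nm channel intensity with signal to noise over triplicate slides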
# [7] = tested on: Chordin-like protein 2 (CHRDL2); experiment: CHRDL2 small-molecule binders, primary screen, biochemical, small-molecule microarray, 635 nm fluorescence (AID 1126); conditions: small-molecule microarray binding, fluorescence 635 nm; higher = more signal;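 note: printed compound slides probed with Chrdl2 protein at 4 µg/mL for 1 h at 4 C; score merges 667 nm emission intensity with signal to noise over three replicate slides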
# [8] = biological target: Concanavalin-A (Canavalia ensiformis) (UniProt P02866); experiment: ConA small-molecule binders, primary screen, artefact control for SMM control protein annotation, biochemical, small-molecule microarray, Alexa647 label, 635 nm (AID 1127); conditions: ConA-A647 binding fluorescence, higher = more signal;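 note: z combines 667 nm emission intensity with signal-to-noise across three replicate slides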
# Concanavalin-A (Canavalia ensiformis), sequence (P02866 whole entry, looked up): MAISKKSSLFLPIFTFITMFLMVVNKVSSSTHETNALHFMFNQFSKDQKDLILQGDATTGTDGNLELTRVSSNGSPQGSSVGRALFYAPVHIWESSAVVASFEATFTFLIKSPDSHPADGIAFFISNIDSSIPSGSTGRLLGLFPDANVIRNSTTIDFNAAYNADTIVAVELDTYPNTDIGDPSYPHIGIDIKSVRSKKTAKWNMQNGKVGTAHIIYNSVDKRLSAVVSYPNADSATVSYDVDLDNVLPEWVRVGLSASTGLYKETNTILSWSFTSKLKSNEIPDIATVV
# [9] = anti-His antibody binders, primary screen, artefact control for SMM control protein annotation, biochemical, small-molecule microarray, 635 nm fluorescence (AID 1128); conditions: anti-His Alexa647 antibody binding, higher = more signal;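 note: score merges feature fluorescence with signal-to-noise for each printed compound spot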
# [10] = tested on: Human papillomavirus type 1a E7 protein (residues 1-88); experiment: HPV1a E7 small-molecule binders, primary screen, biochemical, small-molecule microarray, residues 1-88, 635 nm (AID 1129); conditions: small-molecule microarray binding, fluorescence 635 nm; higher = more signal
# [11] = biological target: Focal adhesion kinase 1 (Homo sapiens) (UniProt Q05397); experiment: small-molecule microarray binders of FAK, primary screen, biochemical, 635/667 nm fluorescence, BSA, DTT (AID 1130); conditions: PTK2 binding, 635 nm fluorescence, higher = more signal;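 note: composite of spot emission at 667 nm and signal to noise over triplicate slides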
# Focal adhesion kinase 1 (Homo sapiens), sequence (Q05397 whole entry, looked up): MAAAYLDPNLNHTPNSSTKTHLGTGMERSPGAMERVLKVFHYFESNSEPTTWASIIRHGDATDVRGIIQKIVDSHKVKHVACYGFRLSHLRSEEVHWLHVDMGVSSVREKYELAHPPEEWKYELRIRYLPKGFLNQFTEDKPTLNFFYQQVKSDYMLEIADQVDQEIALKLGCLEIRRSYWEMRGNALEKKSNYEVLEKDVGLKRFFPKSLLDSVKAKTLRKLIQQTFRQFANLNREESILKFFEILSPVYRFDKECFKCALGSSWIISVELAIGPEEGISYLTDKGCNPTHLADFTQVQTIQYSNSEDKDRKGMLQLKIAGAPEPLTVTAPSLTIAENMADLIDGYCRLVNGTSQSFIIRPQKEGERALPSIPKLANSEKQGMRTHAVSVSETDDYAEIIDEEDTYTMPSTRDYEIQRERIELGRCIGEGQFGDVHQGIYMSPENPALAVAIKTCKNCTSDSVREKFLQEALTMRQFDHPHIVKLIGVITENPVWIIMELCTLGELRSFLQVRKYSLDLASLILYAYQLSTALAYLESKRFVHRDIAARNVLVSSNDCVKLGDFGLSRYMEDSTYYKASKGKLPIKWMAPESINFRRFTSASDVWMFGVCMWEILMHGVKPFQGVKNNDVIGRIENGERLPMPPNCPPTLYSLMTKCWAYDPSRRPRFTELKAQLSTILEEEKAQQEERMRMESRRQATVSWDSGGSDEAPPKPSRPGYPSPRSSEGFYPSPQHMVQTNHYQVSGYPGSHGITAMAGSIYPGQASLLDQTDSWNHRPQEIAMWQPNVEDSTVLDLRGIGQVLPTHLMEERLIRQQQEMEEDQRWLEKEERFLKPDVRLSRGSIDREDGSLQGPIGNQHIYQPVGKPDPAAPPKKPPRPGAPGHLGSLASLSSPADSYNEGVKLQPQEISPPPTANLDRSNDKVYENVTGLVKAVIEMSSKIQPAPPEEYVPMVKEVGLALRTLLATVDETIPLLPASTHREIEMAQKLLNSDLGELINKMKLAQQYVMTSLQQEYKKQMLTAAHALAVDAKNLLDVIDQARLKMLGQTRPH
# [12] = tested on: Fibrinogen (Alexa647-labelled); experiment: fibrinogen binders on compound microarrays, profiling panel, artefact control for SMM control-protein annotation, biochemical, small-molecule microarray, 635/667 nm fluorescence (AID 1131); conditions: fibrinogen-A647 binding fluorescence, higher = more signal;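 note: z-score merges 667 nm fluorescence with per-spot signal-to-noise over triplicate slides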
# [13] = biological target: Follistatin (Homo sapiens) (UniProt P19883); experiment: follistatin binders on small-molecule microarrays, primary screen, biochemical, small-molecule microarray, 635/667 nm fluorescence (AID 1132); conditions: FST binding, 635 nm fluorescence, higher = more signal
# Follistatin (Homo sapiens), sequence (P19883 whole entry, looked up): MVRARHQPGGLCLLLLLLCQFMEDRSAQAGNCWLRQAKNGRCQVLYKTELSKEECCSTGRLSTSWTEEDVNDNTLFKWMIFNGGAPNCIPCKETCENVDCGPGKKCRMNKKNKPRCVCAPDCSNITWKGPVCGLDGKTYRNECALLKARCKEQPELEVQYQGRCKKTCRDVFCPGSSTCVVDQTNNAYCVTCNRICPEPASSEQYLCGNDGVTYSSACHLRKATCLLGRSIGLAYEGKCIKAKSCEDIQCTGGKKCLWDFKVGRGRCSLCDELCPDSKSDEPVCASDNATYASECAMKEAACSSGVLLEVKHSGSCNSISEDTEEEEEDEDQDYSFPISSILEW
# [14] = biological target: Fibroblast growth factor 2 (Homo sapiens) (UniProt P09038); experiment: FGF2 binders on small-molecule microarrays, primary screen, biochemical, small-molecule microarray, 635/667 nm fluorescence (AID 1133); conditions: small-molecule microarray binding, FGF2, fluorescence 635/667; higher = more signal
# Fibroblast growth factor 2 (Homo sapiens), sequence (P09038 whole entry, looked up): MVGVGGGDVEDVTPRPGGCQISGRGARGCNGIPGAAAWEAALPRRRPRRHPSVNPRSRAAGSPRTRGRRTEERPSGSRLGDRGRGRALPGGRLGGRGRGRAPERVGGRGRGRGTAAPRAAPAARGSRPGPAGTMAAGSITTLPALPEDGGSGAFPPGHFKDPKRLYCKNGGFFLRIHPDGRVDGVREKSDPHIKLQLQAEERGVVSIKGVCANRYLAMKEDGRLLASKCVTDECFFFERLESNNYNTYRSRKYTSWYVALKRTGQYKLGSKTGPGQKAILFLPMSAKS
# [15] = mitochondrial membrane potential change in A549 cells, profiling panel, cell-based, JC-1 fluorescence, basal, 24 h, 100 nL (AID 1138); conditions: higher = more signal;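 note: A549 lung adenocarcinoma cells under basal conditions with no added stimulus; test concentration not given here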
# Lefty1 = Lefty1 binders on small-molecule microarrays, primary screen, biochemical, small-molecule microarray, 635/667 nm fluorescence (AID 1139); conditions: small-molecule microarray binding, fluorescence 635/667; higher = more signal
# [16] = tested on: wheat germ agglutinin (Triticum aestivum), Alexa647-labelled; experiment: wheat germ agglutinin binders on compound microarrays, profiling panel, artefact control for SMM control-protein annotation, biochemical, small-molecule microarray, 635/667 nm fluorescence (AID 1140); conditions: WGA-A647 binding, 635 nm fluorescence, higher = more signal;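 note: score merges 667 nm feature emission with signal to noise over triplicate slides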
# [17] = biological target: Luciferin 4-monooxygenase (Photinus pyralis) (UniProt P08659); experiment: firefly luciferase enzyme inhibitors, primary screen, biochemical, luminescence, purified enzyme, 2006 set (AID 1141); conditions: SteadyGlo luminescence, 30 min, higher = more signal, called active from +8 up or from −8 down;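 note: cell-free assay with purified firefly luciferase at 100 ng per well in PBS; test concentration not given here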
# Luciferin 4-monooxygenase (Photinus pyralis), sequence (P08659 whole entry, looked up): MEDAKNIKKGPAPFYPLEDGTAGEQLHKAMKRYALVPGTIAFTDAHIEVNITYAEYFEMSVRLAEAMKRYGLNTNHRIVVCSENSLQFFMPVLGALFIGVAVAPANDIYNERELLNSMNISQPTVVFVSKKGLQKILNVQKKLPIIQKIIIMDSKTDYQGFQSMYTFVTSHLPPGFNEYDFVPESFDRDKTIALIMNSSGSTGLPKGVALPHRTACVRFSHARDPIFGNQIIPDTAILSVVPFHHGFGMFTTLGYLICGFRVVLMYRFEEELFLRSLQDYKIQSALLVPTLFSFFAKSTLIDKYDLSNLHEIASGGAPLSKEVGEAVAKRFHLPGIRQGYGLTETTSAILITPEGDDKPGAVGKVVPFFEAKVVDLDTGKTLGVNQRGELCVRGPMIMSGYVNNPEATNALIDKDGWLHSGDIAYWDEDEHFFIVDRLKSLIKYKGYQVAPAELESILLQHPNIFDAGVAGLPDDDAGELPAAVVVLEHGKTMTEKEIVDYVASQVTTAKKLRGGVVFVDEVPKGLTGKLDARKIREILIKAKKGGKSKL
Structure (SMILES),composite z-score (Albumin (Bos taurus)),composite Z-score [1],composite z-score [2],composite z-score [3],composite z-score [4],composite z-score [5],composite z-score [6],composite z-score (Sam68 (KHDRBS1)),composite z-score [7],composite z-score [8],composite z-score [9],composite z-score [10],composite z-score [11],composite z-score [12],composite z-score [13],composite z-score [14],z-score [15],composite z-score (Lefty1),composite z-score [16],z-score [17]
COCCCN1C(=O)[C@@]2(Cc3ccccc31)c1ccccc1C(=O)N(Cc1ccccc1Cl)[C@H]2c1ccc(CO)cc1,-0.538,-0.17 (inactive),-0.126,-0.162,0.106,-0.0024,0.179,0.0462,-0.272,0.0915,-1.15,-1.53,-0.557,-0.358,-0.45,-0.0761,0.83,-0.348,-1.02,-1.13 (inactive)
CC(C)C(=C=CC[C@@H](O)c1ccc(CO)o1)CCO,-0.596,1.71 (inactive),-0.0984,-0.11,0.795,0.57,-0.0333,0.541,0.107,0.349,0.635,-0.356,-0.7,0.401,0.987,1.05,1.86,0.759,0.308,-2.15 (inactive)
COC(=O)C1=CC(c2ccc(CO)cc2)=CC(c2cccs2)N(C)C=C1C(=O)OC (stereo not given),0.208,0.875 (inactive),-0.0023,-0.14,0.589,2,0.387,0.494,-1.14,0.494,1.48,-0.351,1.18,-0.141,0.23,-0.485,1.08,-0.116,0.84,-0.822 (inactive)
CCCCC(=C=CC[C@H](O)c1cccc(OCCO)c1)CCO,0.15,-0.434 (inactive),-0.0699,-0.162,0.681,0.24,0.133,-0.319,-0.361,-0.245,0.0233,-0.282,0.44,-0.644,0.455,0.287,1.97,-0.103,-0.602,-0.835 (inactive)
NCCCCCCNC(=O)[C@@H]1C[C@@H]2C(=O)N[C@@H](Cc3ccccc3)C(=O)N2[C@@H]1c1ccc(O)cc1,0.676,0.755 (inactive),0.0418,-0.112,0.65,0.68,0.915,1.06,0.283,1.12,1.94,0.434,0.332,0.63,0.898,0.312,0.613,0.104,0.931,-1.15 (inactive)
C=C(COC)/C(=C/C[C@H](OC(C)=O)c1ccc(CO)o1)c1cnc2ccccc2c1,0.15,0.837 (inactive),0.116,-0.11,0.969,1.25,-0.105,1.29,1.14,1.09,1.28,1.17,0.284,-0.0185,1.42,1.31,0.861,1.58,1.35,-2.1 (inactive)
CC(C)CCC[C@@H](C)[C@H]1CC[C@@]2(C)C3=C(CC[C@]12C)[C@@]1(C)CC[C@H](OC(=O)CCl)C(C)(C)C1CC3 (stereo not given in full),0.256,0.222 (inactive),0.183,-0.0829,0.153,0.555,-0.0674,0.404,0.549,0.47,-0.107,0.708,0.272,0.649,0.409,0.363,1.35,0.327,0.274,-1.28 (inactive)
CCCCCCC#C[Si](O[C@H](c1ccccc1)c1cn(Cc2ccccc2)nn1)(C(C)C)C(C)C,0.0774,0.131 (inactive),-0.0918,-0.182,0.273,0.0604,0.155,0.458,0.187,0.132,0.254,0.262,-0.326,-0.418,0.126,0.594,4.41,0.806,-0.349,-1.15 (inactive)
C=CC[C@@H](OC(=O)Nc1ccc(SC)cc1)c1ccc(OCCO)cc1,-0.733,0.667 (inactive),-0.267,-0.179,0.758,1.99,0.105,0.655,-2.01,-0.264,2.42,-0.0392,-0.783,-1.58,-1.15,-0.991,0.844,-0.763,-0.666,-3.91 (inactive)
CC(C)N1C(=O)c2ccccc2[C@@H](C(=O)NCc2ccccc2)[C@@H]1c1ccc(CO)cc1,-2.18,0.335 (inactive),-0.27,-0.162,0.741,1.51,0.409,0.0504,-0.184,-1.07,-1.36,0.369,0.427,-1.22,0.815,0.82,1.64,-1.28,-1.51,-0.886 (inactive)
NCCCCCNC(=O)[C@H]1C[C@H]2C(=O)NCC(=O)N2[C@H]1c1ccc(O)cc1,1.06,0.696 (inactive),0.0596,-0.105,0.685,1.08,0.521,1.29,1.14,1.22,2.54,1.19,0.366,0.97,1.48,1.75,0.68,1.69,1.3,-1.04 (inactive)
